# Data published in the supplement of paper PMC6555819.
# Tested on: RARb:RXRa (NR concentration 270 nM, RXRa partner concentration 90 nM)
# Assay: PBM binding z-score (relative to random genomic background probes); higher = stronger binding; sequences stand for … in GC…GCGATTGACAGCGTAGAATGAAGG
# Outline: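 On custom Agilent 4×180K arrays, double-stranded probes with 34-nt variable regions carried direct-repeat seeds, single-nucleotide variants, half-site ablations or random human genomic background. Ligand-free nuclear receptor dimers were applied for 1 h, and binding was read with antibodies against each partner (one per run). Binding z-scores come from regression-normalized fluorescence, with the random background probes as reference.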
row,Sequence,PBM binding z-score
1,ATTACAGGGTCATCGTAGGCCAGAGTACGCACAG,4.45
2,ACTCGGAGGACAAAGGTCAGATCTACGCCAGTGA,4.33
3,TTACCAAGGTGAGCTGAGGTCGCTGATCCAACTC,1.95
4,CCTCGGAGGACAGAAGGTCTGAGCTGTCCGCTTT,0.519
5,GCCTACGGGTCAAAGGTTATAGCATGAATAGAAT,4.34
6,TAGCCTAGGTCAGTGGGCCAGTATAGTACGCATC,3.01
7,CCTAGCAGGCCAATCTGGGGCACTCAAGGCTTGA,0.323
8,GCTCGGAGGACCAGGTCAGAGCTTTGTCCGTAGA,1.35
9,GCTATTAGTTCAAAGGGCAACCGAATGATTCTCG,3.3
10,ACAGACAGGTGGTGAAGGTAACTCAGGCTATCAT,-0.142
11,TCTAGTTGGTCAAAGTTCACACACTCGAAATGCG,3.83
12,TCACCAAGGTGAGCTGAGGTCGTTGATCCAACTC,1.61
13,CCTGCTAGGTCAATGGGCAGCTAAAGCAGCTCGC,3.6
14,TCGAGTAGGTTAGTAGGGGCATTCAGCCAACATA,0.637
15,TCGAGTAGGTTACCAATGGGGCATGCAGCTTTCT,0.932
16,TCGTGTAGGTTACCAATGGGGCATTCAGCTTTCT,1.31
17,TCAGACAGGTGAAGGTAACTGAGGTACGCAGTCG,1.04
18,ATCTCTAGGTAAAGATAGTTCAGTGAATGCAAAT,0.654
19,TCTAGTTGTTCACGGAGGTCACACACGACGGGTA,3.37
20,TAGCCTAGCTCATGGGCCAGTATACCACGCGAAC,-0.413

row,Sequence,PBM binding z-score
1,CAAACTAGGTCCAAGGTCAAAGTCGAGCCAACCA,3.51
2,ATCTCTAGGTAAGACTCAGTTTAGTGAAGAACGC,0.222
3,CGTCCAAGCTCAAGGTCAGTGAAAGAGACTCGAA,3.43
4,TAGCCTAGGTCATGCGGTCCAGTATAGTGTCGGC,3.79
5,ACTAGCAGGCCAAGTTAGGGTCACTCAAACAAAG,2.86
6,GGAACGAGGGCAAAGCTGATAGCATCTGTCGACG,1.99
7,ATCTCAAGGTAACCAAGTTCAGTGAATGCCGAAC,1.62
8,CGAACTAGGTCATCCACGACAGTGAATACATTGA,3.87
9,CGAACGAGGGCATGTGTTGATAGCAAATGCCGAT,1.81
10,ACAGACAGGTGCTGAAGGTAACTCAGGCTATCAT,-0.476
11,CCGACTGGGGCAAAGGTTACCGTACTCAGTACGA,2.39
12,GCTCGGAGTACAAGGTCAGAGCTTTGTCCGTAGA,3.07
13,TCTCGGAGGACACGAAAGTTCAGAGCTCGACATC,2.78
14,CCTCGGAGGACAGAAGGTCAGACCTGTCCGCTTT,3.22
15,ATCTCTAGGTAAAGTTCAGTCAAAGATCGATAGA,2.55
16,CCTTACGGATCAAGGTTATAGCACGGGTGGTACG,0.891
17,AGAACGAGGGCACGCAGAGTTGATAGCAGAGTAG,2.92
18,TCTGCTCGGTCAACGATGGTCAGCTAATCTGCTA,2.59
19,CCGGACAGGTGAAAGGTAACTCAGTCTGGTACGC,1.46
20,CCTCGGAGGACAGAAGGTCACAGCTGTCCGCTTT,3.77
